Source: PubChem BioAssay
Sm TGR inh: qHTS Assay for the Inhibitors of Schistosoma Mansoni Peroxiredoxins | 3% of 360,000 active | Potency, µM (titrated, usually from 114 µM), for inactives: at the top dose activity change, negative = inhibition, actives largely listed as inhibitors | Schistosoma mansoni thioredoxin glutathione reductase (TGR), Q962Y6 | purified TGR, DTNB reduction, TNB absorbance 405 nm; also: nearly all actives have a fitted effect of over 60% in size
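TGR 20 nM + NADPH 100 uM (dispensed conc.), cpd preinc 15 min RT; start with NADPH (500 uM addition) then DTNB (15 mM addition). Kinetic TNB absorbance, 405 nm filter. Four-parameter Hill fit across titration.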
RE007 growth inh: qHTS Assay for Inhibitors of the HIV-1 protein Vpr; S. pombe RE007 Vpr strain, BacTiter-Glo ATP luminescence, 24 h; Potency, µM (top dose mostly 92.2 µM), inactives show top-dose activity change, negative = less growth, usual class: inhibitors; 0.21% of 360,000 active; AID 651644, 2012; active = well fitted falling curve with a large enough effect; inconclusive = small, poorly fitted or top-dose-only effect; inactive = no such curve, though single readings can be large or run the other way; also: nearly all actives have a fitted effect of over 50% in size
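Fission yeast RE007 carrying one integrated HIV-1 vpr copy, seeded at OD 0.01 in PMG+AL medium with 23 nL pinned compound. Grown 24 h at 30 degrees; viability read by BacTiter-Glo luminescence after 5 min.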
TbPYK inhibitor: qHTS of Trypanosoma Brucei Inhibitors; TbPYK enzyme, Kinase-Glo Plus ATP luminescence, 45 min; 0.12% of 410,000 active; Potency, µM (top dose mostly 76.8 µM), for inactives: top-dose activity, negative = inhibition, most hits filed as inhibitors; also: nearly all actives have a fitted effect of over 50% in size
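Screened from lowest to highest concentration, compounds were pinned into TbPYK/substrate mixtures, and ADP (130 uM final) was added. Plates sat at room temperature for 45 min prior to Kinase-Glo Plus detection by luminescence.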
FMDV inh: High Throughput Screening for Foot and Mouth Disease Virus Antivirals; Potency, µM (highest dose often 57.9 µM), inactives show at the top dose activity change, negative = inhibition, actives largely listed as inhibitors; 1.2% of 410,000 active; FMDV antiviral cell-based qHTS; calls by dose curve; tested in HEK293T cells; also: read-out not given here; nearly all actives have a fitted effect of over 45% in size
The depositor's hits bear a star; ? = inconclusive; · = no result shown; [ ] = dose if it differs, or a comment. Compounds with a hit are over-represented: about 3.7% of the library has one in this group of screens. Unless noted, calls follow the shape of the dose curve; as a rule, active = well fitted curve in the direction sought with a large enough effect; inconclusive = small, poorly fitted or top-dose-only effect, or another doubt; inactive = no such curve, though single readings can be large; an effect the other way counts as inactive or inconclusive. % is scaled to controls: 0 for no effect and ±100 for the full control effect; potency is read from the fitted curve at half-maximal effect.

SMILES | Sm TGR inh | RE007 growth inh | TbPYK inhibitor | FMDV inh
O=C(NNC(=O)OCc1ccccc1)OCc1ccccc1 | · | -3% | -3% | 18%
O=C(CCc1nnc(Cc2ccc3c(c2)OCO3)o1)NC(c1ccccn1)C(F)(F)F (configuration not stated) | 32µM* | 16% | -10% | 0%
CCOC(=O)C1(CCOc2ccccc2)CCN(Cc2cccc(-n3cccn3)c2)CC1 | 0% | 2% | 14% | ?
CCN(CC)c1ccc(/C=N/Nc2cccc(C)c2)c(O)c1 | 10µM* | 7% | 1% | 8%
O=C(c1ccc([N+](=O)[O-])cc1)N1CCOC12CCN(c1ncc(C(F)(F)F)cc1Cl)CC2 | 0% | 9% | -8% | ?
Cc1cc(C)nc(/N=C(\N)Nc2ccc(OCc3ccccc3)cc2)n1 | 18% | 5% | 1% | 28µM*
COc1ccc(/C=C/C2=CC(C)(C)NC(=S)N2)cc1OC | 2.8µM* | 3% | -3% | -4%
Cc1ccc(-c2cc3onc(-c4ccccc4)c3c(=O)n2C)cc1 | -1% | 19% | -2% | 18µM*
CCOc1ccc(-n2c(=O)c3c(C)c(C)sc3n(Cc3ccccc3C)c2=O)cc1 | -1% | · | 3% | 0%
O=C(c1ccc(CS(=O)(=O)c2ccccc2)o1)N1CCOCC1 | 40µM* | 18% | 8% | -21%
COC(=O)c1ccc(C(=O)N2CCc3c(C(=O)NC(C)c4ccco4)c(OC)cc(=O)n3CC2)cc1 (configuration not stated) | · | · | · | 18%
COc1ccc(-n2nc(C(=O)N(C)c3cc(Cl)ccc3OC)c3c4ccccc4n(C)c3c2=O)cc1 | -7% | · | 1% | ?
CCOC(=O)C1CCCN(c2nc3c(S(=O)(=O)c4ccc(CC)cc4)nnn3c3ccsc23)C1 (configuration not stated) | -2% | · | -5% | -3%
COc1ccc(-n2ccn3c(CC(C)(C)CC(=O)O)nnc3c2=O)cc1 | -2% | · | -1% | 1%
Cc1ccc(-n2c(C)cc(C3=NNC(=NC4CC4)SC3)c2C)cc1C | -15% | 6% | -11% | 18µM*
COc1ccc(CNC(=O)c2ccc(Cn3cc(Cl)cn3)o2)cc1 | 14µM* | 21% | 3% | -19%
O=C(Oc1oc(-c2ccco2)nc1C=Nc1ccccc1)c1ccco1 | 1.6µM* | ? | ? | ?
COc1ccc(S(=O)(=O)c2cc3cc(C(C)(C)C)cc(O)c3oc2=O)cc1 | -14% | · | -4% | -4%
COc1ccc(S(=O)(=O)N(CC(=O)N2CCC(C)CC2)c2ccc(C)cc2)cc1 | -13% | · | -18% | 58%
CCOc1ccc(-c2nnc(SCC(=O)Nc3cccc(C#N)c3)o2)cc1 | 10µM* | · | 1% | -6%
O=C(CN1C(=O)COc2ccccc21)N1CCOCC1 | 0% | -13% | -2% | -18%
COc1ccc(-c2cn[nH]c2-c2ccc(OCc3ccc([N+](=O)[O-])cc3)cc2O)cc1OC | 3% | 19% | 2% | 16µM*
Cn1c(=O)c(-c2ccc(Cl)cc2)nc2cncnc21 | · | · | · | -16%
Cn1cc(Br)c(C(=O)NNC(=O)c2ccc(Cl)cc2)n1 | -19% | -2% | -1% | 36%
CCN(CC)CCOc1ccc(Nc2ncc3cc(-c4c(Cl)cccc4Cl)c(=O)n(C)c3n2)cc1 | · | · | 4% | ·
SMILES | Sm TGR inh | RE007 growth inh | TbPYK inhibitor | FMDV inh
CCN(CC)c1ccc(C=Nc2ccccc2)c(O)c1 | -10% | -22% | 6% | 28%
COc1ccc(NCc2cc3cc4c(cc3n(CC(=O)Nc3ccc(F)cc3F)c2=O)OCO4)cc1 | 6% | · | 3% | 30%
CCN(CC)C(=O)c1ccc(NC(=O)Nc2ccccc2F)cc1 | -7% | 13µM* | ? | -42%
Cc1c(CCO)sc[n+]1CC(=O)OCCC12CC3CC(CC(C3)C1)C2 | 5% | -16% | 2% | -10%
NC(=O)COc1ccccc1C1=NO[C@@](CC(=O)O)(C(=O)Nc2ccc3c(c2)OCCO3)C1 | 18µM* | 3% | -8% | -11%
CC(=O)n1cc(C=C2C(=O)NC(=O)NC2=O)c2ccccc21 | ? | 5% | 28µM* | ?
CCSC1=NC2(CCCCC2)Nc2sc3c(c21)CCCC3 | 56µM* | 40µM* | -24% | ?
CCN1CCN(CC2COc3ccccc3O2)CC1 (configuration not stated) | 2% | -4% | 1% | -11%
O=C(C1=C[C@@H](c2csc3ccccc23)C[C@@H](OCc2ccc(CO)cc2)O1)N1CCN(Cc2ccccc2)CC1 | 35µM* | -3% | 2% | -27%
Cc1nnc(N2C(=O)c3oc4ccccc4c(=O)c3C2c2cccc(OCCC(C)C)c2)s1 (configuration not stated) | -2% | · | -8% | -1%
CCOC(=O)C1=C(c2ccccc2)N=c2s/c(=C\c3ccc(O)cc3)c(=O)n2C1c1cccs1 (configuration not stated) | -19% | -6% | 5% | 25µM*
O=C(CCC1CCN(Cc2ccccc2)CC1)c1ccc2c(c1)NCCCC2 | · | · | -6% | ·
O=C(O)CCc1ccc(-c2ccccc2)n1-c1ccc(C(=O)O)cc1 | 18µM* | -12% | -9% | -6%
O=C1CC(N2CCC(C(=O)N3CCCCC3)CC2)C(=O)N1 (configuration not stated) | 32µM* | -22% | 5% | -9%
COc1cccc(-n2nnnc2S(C)(=O)=O)c1 | 2.8µM* | -20% | -9% | ?
CC(=O)Nc1ccc(C(=O)/C=C/c2ccco2)cc1 | 8.9µM* | -28% | -17% | 41%
Cc1ccc2cc(CNCc3cccc4ccccc34)c(N3CCC(O)CC3)nc2c1 | · | · | · | -4%
O=c1cc(CN2CCCc3ccccc32)nc2sccn12 | 28µM* | -2% | 1% | -4%
COc1cccc(NC(=O)CSc2nnc(-c3cc(C)n(-c4ccccc4)c3C)o2)c1 | -16% | 2% | -1% | 13µM*
CCc1[nH]nc2c1C(C(C)C)C(C#N)=C(N)O2 (configuration not stated) | -4% | 1% | 7% | 32µM*
Cc1cccc(NC(=O)CN2CCN(C(=O)CNC(=O)c3ccc(-c4ccccc4)cc3)CC2)c1C | · | -7% | 0% | 20µM*
Cc1cc(C)cc(NC(=O)c2cc(S(=O)(=O)N3CCCCCC3)cn2C)c1 | 0% | · | -3% | -13%
COc1ccc(N2CCN(C(=O)/C=C/c3ccco3)CC2)cc1 | 18µM* | -4% | -8% | -8%
O=C(O)c1cc(-c2ccco2)[nH]n1 | 50µM* | -4% | -15% | 4%
CCOc1ccc(C(C)=O)cc1COC(=O)C(C)N=C1NS(=O)(=O)c2ccccc21 (configuration not stated) | 20µM* | 1% | 0% | 29%
Cc1cccc(N2CCN(C(=O)CCC(=O)NNc3nc4ccccc4c4nc(C)nn34)CC2C)c1 (configuration not stated) | 1% | · | 1% | ?
O=C1NC(=O)C(=Cc2coc3ccccc3c2=O)C(=O)N1 | 16µM* | ? | ? | -4%
